Test results published in ChEMBL document CHEMBL1961873, “Compounds: GSK PKIS; Assays: Nanosyn kinase panel” (2012).

These molecules were tested against Protein-tyrosine kinase 6 (Homo sapiens) (UniProt Q13882). Settings: at 1 µM.
Sequence of Protein-tyrosine kinase 6 (Homo sapiens) (Q13882 whole entry, looked up): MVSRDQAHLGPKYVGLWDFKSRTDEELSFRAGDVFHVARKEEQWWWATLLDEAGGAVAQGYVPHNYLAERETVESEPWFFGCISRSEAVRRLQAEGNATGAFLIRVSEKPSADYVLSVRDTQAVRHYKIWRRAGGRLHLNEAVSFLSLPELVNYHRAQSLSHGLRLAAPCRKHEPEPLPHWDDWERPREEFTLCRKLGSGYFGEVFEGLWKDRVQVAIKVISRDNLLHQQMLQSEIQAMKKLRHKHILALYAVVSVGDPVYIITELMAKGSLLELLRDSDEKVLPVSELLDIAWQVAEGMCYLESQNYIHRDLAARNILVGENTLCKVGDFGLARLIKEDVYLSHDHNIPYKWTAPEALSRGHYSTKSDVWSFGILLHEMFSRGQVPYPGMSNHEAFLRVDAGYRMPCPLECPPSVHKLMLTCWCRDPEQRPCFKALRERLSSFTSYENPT

In order of rising inhibition:
1. CC(C)COC(=O)c1ccc2c(c1)/C(=C/Nc1ccc(S(N)(=O)=O)cc1)C(=O)N2  -2.63%
2. N#Cc1c(NC(=O)c2ccc(F)cc2)sc2c1CCCC2  -2%
3. CCn1c(-c2nonc2N)nc2cnc(Oc3cccc(NC(=O)c4ccc(N(C)C)cc4)c3)cc21  -0.57%
4. CC(=O)Nc1cccc(C#Cc2cncnc2Nc2ccc(OCc3cccc(F)c3)c(Cl)c2)c1  1.55%
5. CCn1c(-c2nonc2N)nc2c(C#CC(C)(C)O)ncc(OC3CCNCC3)c21  1.62%
6. Cc1cccc2c1NC(=O)/C2=N\Nc1ccc(S(N)(=O)=O)cc1  1.67%
7. c1ccc(-c2nc3n(c2-c2ccc4c(c2)OCO4)CCC3)nc1  2.26%
8. COC(=O)Nc1nc2ccc(S(=O)(=O)c3ccc(NC(=O)Nc4cc(C(F)(F)F)ccc4F)cc3)cc2[nH]1  2.51%
9. O=C(Nc1n[nH]c2cc(-c3ccc(F)cc3)ccc12)C1CC1  2.76%
10. COc1ccc(-c2cc3c(N)ncnc3o2)cc1  2.82%
11. CNC(=O)c1cccc(C#Cc2cncnc2Nc2ccc(OCc3cccc(F)c3)c(Cl)c2)c1  2.87%
12. CCN(CC)S(=O)(=O)c1ccc(OC)c(Nc2ncc(-c3ccccc3)o2)c1  3.3%
13. CCn1c(-c2nonc2N)nc2ccccc21  3.44%
14. CS(=O)(=O)CCNCc1ccc(-c2ccc3ncnc(Nc4ccc(OCc5ccccc5)c(C(F)(F)F)c4)c3c2)o1  3.52%
15. CC(=O)NCc1cccc(C#Cc2cncnc2Nc2ccc(OCc3cccc(F)c3)c(Cl)c2)c1  3.96%
16. NS(=O)(=O)c1ccc(Nc2ncc(-c3ccccc3)o2)cc1  4.41%
17. COc1cccc(-c2c[nH]c3c(N/N=C/c4ccncc4)ncnc23)c1  4.81%
18. COc1ccc(-c2cc(-c3c[nH]nc3-c3ccccn3)ccn2)cc1  7.25%
19. [O-][S+]1CCN(Cc2ccc(-c3ccc4ncnc(Nc5ccc(OCc6cccc(F)c6)c(Cl)c5)c4c3)o2)CC1  7.3%
20. Fc1ccc(-c2nn3ccccc3c2-c2ccncc2)cc1  7.58%
21. c1cc(-c2cnn3nc(N4CCOCC4)ccc23)nc(NC2CC2)n1  7.89%
22. CN1CCC(n2cnc(-c3ccc(F)cc3)c2-c2ccnc(N)n2)CC1  8.09%
23. CNC(=O)c1cncc(/C=C/c2ccccc2Cl)c1  10%
24. Nc1nc(-c2cccc(Cl)c2)c(-c2ccc3ncccc3n2)s1  10.6%
25. CCn1cc(-c2ccnc3[nH]ccc23)c(-c2cccc(NC(=O)Nc3ccc(OCc4ccccc4)cc3)c2)n1  16.2%
26. COc1cc2c(cc1Nc1nc(Nc3ccsc3C(N)=O)c3cc[nH]c3n1)N(C(=O)CN(C)C)CCC2(C)C  19.2%
27. COc1ccc2[nH]c3c4[nH]c5ccc(OC)cc5c4c4c(c3c2c1)C(=O)NC4=O  19.6%
28. COc1ccc(-c2oc3ncnc(N)c3c2-c2ccc(NC(=O)Nc3cc(C(F)(F)F)ccc3F)cc2)cc1  25.4%
29. FC(F)(F)c1cccc(-c2nn3ncccc3c2-c2ccnc(Nc3ccc4c(c3)OCCO4)n2)c1  28.5%
30. NS(=O)(=O)c1ccc(N/N=C2\C(=O)Nc3ccc4ncccc4c32)cc1  31.9%
31. Nc1ncc(-c2cccc(S(N)(=O)=O)c2)c2scc(-c3ccc(F)c(Cl)c3)c12  47.5%
32. COc1ccc(-c2nn3ncccc3c2-c2ccnc(Nc3ccc4c(c3)OCCO4)n2)cc1  67.5%
33. Cc1ccc(O)cc1Nc1ccnc2cc(-c3ccccn3)ccc12  96.9%
